Laboratory results: PubChem BioAssay AID588519 (ICCB-Longwood Screening Facility, Harvard Medical School, 2011)
Among all 150,000 compounds or so, about 1,000 (0.67%) were called active. No stated cut-off is given here; in the data, active means % elongation below about 90%; inactive means the rest, inconclusive results apart. The list comes from a sample in which actives are over-represented; it also holds similar structures and randomly drawn compounds.

Target: Genome polyprotein (Poliovirus type 1 (strain Mahoney)) (UniProt P03300)
Assay: poliovirus RdRp elongation inhibitors, primary screen, biochemical, fluorescence polarization, total intensity (AID 588519); on z-score: compound at 16.7 µg/mL
Settings: poliovirus polymerase elongation, stronger effect = lower value; for % elongation: compound at 16.7 µg/mL; for z-score: measured here: FP z-score
[1] = measured here: total intensity read-out

Sequence of Genome polyprotein (Poliovirus type 1 (strain Mahoney)) (P03300 1749-2209 limits assumed): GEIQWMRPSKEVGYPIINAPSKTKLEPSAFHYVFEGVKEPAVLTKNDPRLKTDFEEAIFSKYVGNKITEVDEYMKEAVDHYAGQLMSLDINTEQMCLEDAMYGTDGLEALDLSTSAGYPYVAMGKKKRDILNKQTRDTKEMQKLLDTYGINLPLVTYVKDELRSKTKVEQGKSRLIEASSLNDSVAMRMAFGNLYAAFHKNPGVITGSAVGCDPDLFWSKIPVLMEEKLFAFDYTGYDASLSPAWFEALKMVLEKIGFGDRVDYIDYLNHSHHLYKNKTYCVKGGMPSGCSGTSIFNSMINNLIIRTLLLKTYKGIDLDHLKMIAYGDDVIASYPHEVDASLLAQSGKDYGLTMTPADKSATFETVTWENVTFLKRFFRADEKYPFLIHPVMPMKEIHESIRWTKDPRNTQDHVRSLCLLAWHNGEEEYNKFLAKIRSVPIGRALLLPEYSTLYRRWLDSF

SMILES	% elongation	z-score	% elongation [1] [%]
O=C(COC(=O)C1CCC(=O)N1)Nc1nc(-c2ccccc2)cs1 (stereo not drawn)	101% (inactive)	-0.2	104
CC(NC(=O)Nc1cccnc1)N1C(=O)C2C3C=CC(C3)C2C1=O (stereo not drawn)	100% (inactive)	-0.4	103
COC(=O)c1sc(C)cc1OC(=O)c1ccc(OC)cc1	99% (inactive)	-0.2	100
Cc1cccc(OCCCC(=O)Nc2sc3c(c2C(N)=O)CCC(C)C3)c1 (stereo not drawn)	101% (inactive)	-0.6	102
CCN(CC)CCN1COc2c(cc(Cl)c3cccnc23)C1	84% (active)	-5.8	80
CCOC(=O)c1cnc2c(C)c(C)ccc2c1NCCCN(C)C	69% (active)	-5	53
Cc1ccc2nc(C)c3c(c2c1)N(c1ccccc1)CC3	89% (active)	-2.3	89
O=C(CCc1ccccc1)NCC1COC2(CCCCC2)O1 (stereo not drawn)	106% (inactive)	0.3	112
CS(=O)(=O)c1nc2ccccc2[nH]1	104% (inactive)	0.4	107
O=C1C(Nc2ccc(O)cc2)=C(n2nnc3ccccc32)C(=O)c2ccccc21	79% (active)	-2.2	79
NC(=O)C1CCN(C(=S)Nc2ccccc2)CC1	103% (inactive)	1.1	103
O=C(NCc1ccncc1)C1CCN(C(=O)c2cccc(Cl)c2)CC1	99% (inactive)	-0.2	102
CC(C)/C=N/NC(=O)c1ccccc1	103% (inactive)	0.3	103
C=CCSc1nnc(NC(=O)CSc2nc(C)cc(=O)[nH]2)s1	88% (active)	-4	65
C=C(C)CNC(=S)N1CCNCC1	99% (inactive)	0.1	105
COc1ccccc1CNCc1ccc(C(=O)O)s1	108% (inactive)	0.4	113
CCCCN(C)C(=O)C1CCCN(c2nnc(C)c3c(C)n(-c4ccccc4)nc23)C1 (stereo not drawn)	101% (inactive)	-0.1	103
O=c1c(Cl)c(Cl)cnn1-c1nc2ccccc2[nH]1	48% (active)	-5.8	58
COC(=O)c1cc(-c2cccs2)nc2ccccc12	101% (inactive)	-0.1	101
COc1ccc(OCCCn2c(C3CC(=O)N(c4ccc(F)cc4)C3)nc3ccccc32)cc1 (stereo not drawn)	109% (inactive)	0.4	110
Cc1cccc(-n2c(Cn3ccc(C)n3)n[nH]c2=S)c1	104% (inactive)	0.5	105

SMILES	% elongation	z-score	% elongation [1] [%]
Cc1ccc(OCCn2cc(C(=O)c3ccccc3)c3ccccc32)cc1	100% (inactive)	-0.4	96
Cc1c(C(=O)NC(C)CCc2ccccc2)oc2c1C(=O)CCC2 (stereo not drawn)	102% (inactive)	0	102
CCCCN(C)C(=O)C1CCN(c2nn3cc(-c4ccc(OC)cc4)nc3s2)CC1	104% (inactive)	0.4	105
Cc1ccc2oc(=O)c3cc(C(=O)NC4CCCC4)sc3c2c1	104% (inactive)	0.9	98
Cn1c(=O)c(=O)n(C)c2cc(NC(=O)c3ccccc3Br)ccc21	109% (inactive)	1.1	113
O=C(CSc1ccccc1)c1ccccc1	79% (active)	-2.3	75
O=C(CSc1nnc(-c2c[nH]c3ccccc23)o1)NCC1CN(Cc2ccccc2)CCO1 (stereo not drawn)	105% (inactive)	0.1	109
Cc1ccc(N2C(=O)NC(=O)/C(=C\c3ccco3)C2=O)c(C)c1	99% (inactive)	-0.2	97
Cc1cc(C)c(C(N)=O)c(SCC(=O)Nc2c(C)n(C)n(-c3ccccc3)c2=O)n1	103% (inactive)	0.1	97
O=C1CCCCCN1Cc1nnc(SCN2C(=O)c3ccccc3C2=O)n1-c1ccccn1	106% (inactive)	0.4	100
CN(C)C(=O)CCSc1nc2cc(Cl)ccc2o1	103% (inactive)	0.3	102
O=C(NNc1ncnc2ccccc12)c1ccncc1	106% (inactive)	0.6	101
O=C(CNc1ccccc1N1CCCCC1)N1CCc2ccccc21	102% (inactive)	0.1	94
COC1CC(O[C@@H]2[C@H](C)[C@H](OC3OC(C)CC(N(C)C)C3OC(C)=O)[C@H](C)CC3(CO3)C(=O)[C@@H](C)C(OC(C)=O)[C@H](C)[C@H](C)OC(=O)[C@@H]2C)OC(C)C1OC(C)=O (stereo partly drawn)	100% (inactive)	0.2	103
O=c1ccc(-c2ccc(S(=O)(=O)N3CCc4ccccc43)o2)n[nH]1	102% (inactive)	0.6	108
CCCCOC(=O)Nc1nccs1	100% (inactive)	-0.4	99
O=C(O)CCCN1C(=O)c2ccccc2Sc2ncccc21	101% (inactive)	-0.2	105
CN(C)c1ccc(/C=C(\C#N)NC(=O)c2ccccc2)cc1	103% (inactive)	0	108
O=C(O)/C=C/c1ccc2c(c1)OCCO2	102% (inactive)	0.1	99
COC(=O)CSc1nnc2c(n1)[nH]c1ccccc12	102% (inactive)	0.2	108
